# Bioassay records deposited in PubChem BioAssay by National Center for Advancing Translational Sciences (NCATS).
# KB-3-1 cytotox = qHTS assay for MDR1-selective chemotherapeutics: Primary screen using the parental adenocarcinoma cell KB-3-1; KB-3-1 viability, CellTiter-Glo ATP luminescence, 72 h; Potency, µM (titrated, usually from 46.1 µM), usual class: cytotoxic; actives 1.4% (n = 400,000); AID 1347075, 2019; further: on the % scale 0 is the no-effect control and ±100 the full control effect; nearly all actives have a fitted effect of over 60% in size
#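 Luminescent ATP read-out (CellTiter-Glo) measures survival of drug-naive KB-3-1 cells after 72 h compound exposure at 37 °C. Titration series was screened from lowest to highest concentration, with DMSO vehicle plates as background controls.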
# KB-V1 cytotox = qHTS assay for MDR1-selective chemotherapeutics: Primary screen using the drug-selected MDR subline cells KB-V1. KB-V1 MDR cells viability, CellTiter-Glo, 72 h. Potency, µM (titrated, usually from 46.1 µM), hits mostly cytotoxic. actives 3.4% (n = 400,000). AID 1347076, 2019; further: on the % scale 0 is the no-effect control and ±100 the full control effect; nearly all actives have a fitted effect of over 60% in size
#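 In this primary screen, KB-V1 cells overexpressing P-gp are incubated with library compounds (lowest to highest concentration) for 72 h at 37 degrees C before a luminescent ATP viability read.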
# HT1080 IDH1KD tx = qHTS for induction of synthetic lethality in tumor cells producing 2HG: qHTS for the HT-1080-IDH1KD cell line. AID 686971, 2013. HT-1080 IDH1 knockdown viability, ATP luminescence, 48 h. Potency, µM (titrated, usually from 46.1 µM), for inactives: at the top dose activity, negative = toxicity, usual class: cytotoxic. actives 2% (n = 360,000);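 further: 0% = DMSO wells and -100% = cell-free medium wells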
#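 % activity derives from luminescence (CellTiter-Glo), normalised to DMSO and no-cell wells. HT-1080-IDH1KD cells, 750/well, had 48 h compound exposure at 37 °C.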
# MCF10A rereplic = A quantitative high throughput screen for small molecules that induce DNA re-replication in MCF 10a normal breast cells; Potency, µM (doses to about 46.1 µM), without a hit: top-dose activity, positive = re-replication, actives largely listed as activators; actives 2.9% (n = 350,000); MCF 10A DNA re-replication, Hoechst nuclear intensity, 48 h; further: % of control where 0% means no effect; nearly all actives have a fitted effect of over 50% in size
# SW480 rereplic = A quantitative high throughput screen for small molecules that induce DNA re-replication in SW480 colon adenocarcinoma cells; SW480 DNA re-replication, Hoechst DNA content imaging, 48 h; Potency, µM (series often up to 46.1 µM), inactives show at the highest dose re-replication activation, actives largely listed as activators; actives 1.8% (n = 340,000); AID 624297, 2012; further: % of control where 0% means no effect; nearly all actives have a fitted effect of over 55% in size
#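 Readout is total intensity of Hoechst-stained nuclei, excited at 405 nm and collected at 500-530 nm. Compound treatment lasted 48 hr at 37 C in 5% CO2 before staining.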
# HT1080-NT tox = qHTS for induction of synthetic lethality in tumor cells producing 2HG: qHTS for the HT-1080-NT fibrosarcoma cell line | HT-1080-NT fibrosarcoma viability, CellTiter-Glo ATP luminescence, 48 h | Potency, µM (highest dose often 46.1 µM), for the others: top-dose activity, negative = less viability, hits mostly cytotoxic | actives 1.6% (n = 360,000);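 further: NT is the 2HG producing partner of a matched IDH1 knockdown line; 0% = DMSO-treated cells and -100% = media-only wells without cells; nearly all actives have a fitted effect of over 55% in size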
#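 Compounds were tested in concentration-response format on HT-1080-NT cells for 48 hours at 37 degrees C. Cell viability came from CellTiter-Glo luminescence; curves were classified by r2, response magnitude and activity.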
# The depositor's hits bear a star; i = inactive; ? = inconclusive; nt = no result given. Rows were chosen to be rich in hits. Some 8% of all compounds tested hit in one or more screens of this group. The call rests on the fitted dose curve; in most records, active means well fitted curve in the direction sought with a large enough effect; inconclusive means small, poorly fitted or top-dose-only effect, or another doubt; inactive means no such curve, though single readings can be large; an effect the other way counts as inactive or inconclusive. Potency means the concentration at half of the fitted maximal effect.
SMILES,KB-3-1 cytotox,KB-V1 cytotox,HT1080 IDH1KD tx,MCF10A rereplic,SW480 rereplic,HT1080-NT tox
CC(=O)c1c(N2CCN(c3ccccc3)CC2)nc(=S)n(-c2ccccc2)c1C,i,i,-17.1%,20.6µM*,13.2%,0.8%
CC1(C)N=C(N)N=C(N)N1c1cc(Cl)ccc1Cl,i,i,-2.2%,nt,nt,-1.4%
Nc1nc(Nc2cccc(Cl)c2)nc(NCc2ccco2)c1[N+](=O)[O-],16.4µM*,?,16.4µM*,?,?,?
Cc1ccc(SC(C)C(=O)Nc2ccc(S(=O)(=O)N3CCOCC3)cc2)cc1 (stereo not given),i,11.6µM*,6.6%,23.2%,0.6%,11.9%
BrC(/C=C\c1ccccc1)=N/Nc1nc(N2CCOCC2)nc(N2CCOCC2)n1,i,i,?,10.3µM*,?,?
CCOc1cc(/C=C/C(=O)Nc2ccc(C(=O)NCCN(CC)CC)cc2)ccc1OCC(C)C,18.4µM*,i,?,?,-84.3%,?
COc1ccc(-c2nn(-c3ccccc3)cc2C(=O)NCC(c2cccs2)N2CCOCC2)cc1 (stereo not given),i,?,-23.8%,10.9%,0.4%,-17.9%
Cc1ccc(S(=O)(=O)Nc2ccc(Nc3nccn4c(-c5ccc6ccccc6c5)cnc34)cc2)cc1,i,11.6µM*,-0.5%,nt,nt,-24.0%
COc1cccc(NS(=O)(=O)c2ccc3c(c2)n(C)c(=O)n3C)c1,?,i,nt,nt,nt,nt
COc1ccccc1N1CCN(CCCC(=O)c2ccc(F)cc2)CC1,i,i,-16.2%,1.4%,8.9%,-15.8%
Cc1cc(C)nc(/N=C(\N)Nc2ccc(-c3ccccc3)cc2)n1,16.4µM*,16.4µM*,16.4µM*,?,12.5%,16.4µM*
CC(C)c1ccc(NC(=O)COC(=O)/C=C/c2cccc([N+](=O)[O-])c2)cc1,i,i,-1.9%,?,-4.6%,4.3%
O=c1c2c(nc3c(-c4ccc(Cl)cc4)c[nH]n13)CCC2,?,4.61µM*,?,30.0%,?,-21.4%
O=c1c2c(nc(NCCO)n1CC1CCCCC1)-c1ccccc1CC21CCCC1,?,?,?,23.1µM*,18.1%,?
O=C(Nc1ccc2nc(-c3ccco3)c(-c3ccco3)nc2c1)NC1CC1,i,?,-11.9%,25.1%,?,-5.7%
O=C(O)c1ccc(N=c2oc3cc(O)ccc3cc2C(=O)NCc2ccccc2)cc1,i,i,0.8%,?,243.9%,-12.8%
CN(C(=O)c1ccccc1OCc1ccc(F)cc1)c1c(N)n(Cc2ccccc2)c(=O)[nH]c1=O,i,i,1.4%,-0.2%,0.7%,7.4%
COc1ccc(CCC(=O)OCC(=O)NC(=O)c2ccc(Cl)cc2)cc1,i,i,9.6%,7.0%,-1.2%,11.2%
CCOc1cc(S(=O)(=O)N2CCCC2)ccc1Cl,i,i,-1.9%,1.03µM*,0.731µM*,2.3%
CCn1c2ccccc2nc2cc3c(cc21)c(Cl)c(=O)c1ccccc13,?,i,20.6µM*,nt,nt,?
CN(C)CCNC(=O)c1ccc(Sc2ccc(Br)cc2)c([N+](=O)[O-])c1,?,?,18.4µM*,?,-1.7%,23.1µM*
COCCOC(=O)c1[nH]c2c(c1C)C(=O)CC(c1ccc(F)cc1)C2 (stereo not given),7.31µM*,?,23.1µM*,?,?,?
COc1cccc(NC(=O)CSc2ncc3c(n2)-c2ccc(Cl)cc2N(C)S3(=O)=O)c1,i,i,nt,nt,nt,nt
O=c1oc2ccccc2c(N2CCCCC2)c1CN1CCCC1,i,23.1µM*,-18.2%,4.1%,-6.3%,6.9%
CCN(c1ccccc1)S(=O)(=O)c1ccc(Cl)c(NC(=O)CN2CCCCCC2)c1,?,20.6µM*,?,?,100.9%,?
SMILES,KB-3-1 cytotox,KB-V1 cytotox,HT1080 IDH1KD tx,MCF10A rereplic,SW480 rereplic,HT1080-NT tox
COc1cc2c(cc1OC)C(C)N(C(=O)CCNC(=O)c1ccccc1)CC2 (stereo not given),i,i,11.3%,4.6%,-2.3%,-2.4%
CCOc1ccc(NC(=O)CCC(=O)c2ccc(Br)cc2)cc1,i,i,3.7%,4.3%,0.651µM*,13.0%
CCC(C)c1ccc(NC(=O)C2CCN(c3ncccn3)CC2)cc1 (stereo not given),?,18.4µM*,-13.3%,6.9%,?,?
Cc1ccc(NC(=O)C(Cc2ccccc2)NS(=O)(=O)c2ccc3c(c2)CCC(=O)N3)cc1 (stereo not given),i,?,nt,nt,nt,nt
O=C1c2cnc3nc(SCc4ccc(Cl)cc4)nn3c2CC2c3ccccc3CCN12 (stereo not given),i,i,4.0%,3.26µM*,?,12.9%
COCCCN1C(=O)c2ccc(C(=O)Nc3ccc(C)cc3C)cc2C1=O,i,i,0.0%,3.8%,-9.3%,-2.7%
COC(=O)C1CCN(C(=O)c2ccc(Cl)c(S(=O)(=O)NCc3cccnc3)c2)CC1,i,i,1.9%,1.4%,-1.5%,3.3%
CC1CCCC(C)N1/N=C/c1ccc(C#N)cc1 (stereo not given),i,i,14.6%,0.3%,0.6%,0.9%
O=C(NCC(c1cccs1)N1CCOCC1)c1cc(S(=O)(=O)N2CCOCC2)c(Cl)cc1Cl (stereo not given),i,i,8.6%,4.3%,?,14.7%
